# Source: PubChem
# IDH1 R132H inh – blocks human mutant IDH1 R132H enzyme. 390,000 compounds, 0.093% hits. O75874. IDH1-R132H enzyme, NADPH consumption, diaphorase/resazurin fluorescence. Potency, µM (highest dose often 76.6 µM), for the others: at the highest dose activity change, negative = inhibition, usual class: inhibitors; also: potency is read from the fitted curve at half-maximal effect; % is scaled to controls: 0 for no effect and ±100 for the full control effect; nearly all actives have a fitted effect of over 65% in size
#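 IDH1-R132H (0.5 ug/mL dispensed) in pH 7.5 Tris buffer was preincubated 30 min with compound, then given a substrate mix of 0.016 mM NADPH and 2 mM alpha-KG for 80 min at room temperature; remaining NADPH was read by diaphorase/resazurin fluorescence.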
# rTrxR1 inhibitor – inhibitors of rat thioredoxin reductase 1; Potency, µM (doses to about 114 µM), inactives show top-dose activity change, negative = inhibition, most hits filed as inhibitors; 390,000 compounds, 1% hits; recombinant rTrxR1, NADPH fluorescence consumption, selenite substrate; O89049; also: potency is read from the fitted curve at half-maximal effect; % is scaled to controls: 0 for no effect and ±100 for the full control effect; nearly all actives have a fitted effect of over 65% in size
# Target sequence (O89049 whole entry, looked up): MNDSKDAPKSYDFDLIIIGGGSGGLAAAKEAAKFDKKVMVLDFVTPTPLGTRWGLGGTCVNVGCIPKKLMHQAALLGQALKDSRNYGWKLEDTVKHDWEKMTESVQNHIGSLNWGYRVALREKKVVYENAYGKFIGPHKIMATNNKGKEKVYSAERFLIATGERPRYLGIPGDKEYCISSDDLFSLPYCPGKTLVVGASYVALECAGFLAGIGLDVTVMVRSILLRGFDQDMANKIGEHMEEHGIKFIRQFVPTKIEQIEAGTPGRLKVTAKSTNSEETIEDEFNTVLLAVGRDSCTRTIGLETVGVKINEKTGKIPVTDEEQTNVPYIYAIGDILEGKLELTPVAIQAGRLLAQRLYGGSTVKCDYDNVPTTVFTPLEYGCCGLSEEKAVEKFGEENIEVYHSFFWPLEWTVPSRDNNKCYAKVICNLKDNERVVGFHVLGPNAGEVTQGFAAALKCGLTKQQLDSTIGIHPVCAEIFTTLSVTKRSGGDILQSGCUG
#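 Rat TrxR1 (90 nM in the dispensed reagent) was pre-reduced with 400 uM NADPH for 5 min at room temperature, then incubated with compound for 15 min. After 400 uM selenite was added, NADPH fluorescence (Ex 340/Em 450 nm) was followed for 8 min.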
# TrxR1 substrate – rat thioredoxin reductase 1 substrate activity | Potency, µM (highest dose often 114 µM), without a hit: top-dose activity change, negative = substrate turnover | purified TrxR1 substrate turnover, NADPH consumption readout | 390,000 compounds, 0.01% hits; also: potency is read from the fitted curve at half-maximal effect; % is scaled to controls: 0 for no effect and ±100 for the full control effect; nearly all actives have a fitted effect of over 50% in size
#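 Rat TrxR1, dispensed at 90 nM, was prereduced with 400 uM NADPH (final) for 5 min at ~22 deg C, then incubated with compound 15 min before 400 uM selenite. A first-read NADPH fluorescence drop versus no-compound background flagged substrates.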
# IL-2 act – IL-2 activation. IL-2 activation reporter assay, cell-based qHTS; stimulated with anti-CD3/CD4/CD28 beads; in transgenic mouse T cells. activation, % (series mostly up to about 46 µM). 360,000 compounds, 0.065% hits; in the data active = activation above about 50%; inconclusive = mostly about 30% to 49%; also: 0% is about no effect
#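 Screening format: compound pinned onto unstimulated transgenic mouse T cells, 60 min incubation, then anti-CD3/anti-CD4/anti-CD28 bead stimulation for 18 hours at 37 degrees C, followed by EGFP and DsRed detection.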
# BRCA1 expr act – increases BRCA1 expression; MCF7-BRCA1-FFLuc reporter, luminescence, 48 h; response scale: scaled: vehicle 0%, 10 µM genistein 100%; Potency, µM (doses to about 46.1 µM), inactives show top-dose activation, hits mostly activators; 380,000 compounds, 1.1% hits; also: potency is read from the fitted curve at half-maximal effect; nearly all actives have a fitted effect of over 80% in size
#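 Using MCF7 cells harboring a BRCA1 firefly luciferase reporter, plated 2 h before compound pinning, the screen measured luminescence after 48 h incubation. Responses were normalized to DMSO and 10 microM genistein, then fitted for concentration-effect.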
# Giardia kill – Giardia lamblia killing | Giardia lamblia trophozoite viability | activity change, % at 7.66 µM, hits read low | 340,000 compounds, 0.15% hits; in the data active = activity change below about -80%; inconclusive = between about -30% and that limit;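 also: parasites exposed to compound for two days anaerobically before the ATP read; % is scaled to controls: 0 for no effect and ±100 for the full control effect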
#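 Each well holds 100 Giardia trophozoites and compound. After two days (48 hrs) at 37 deg C in anaerobic conditions, ATP is quantified by luminescence.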
# IDH1 autofl – interferes with resorufin fluorescence in IDH1 counter-screen | inhibition of signal, % at 51.2 µM | shares compounds with IDH1 R132H inh | 750 tested, under 10 active | Resorufin detection reagent fluorescence interference, cell-free;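 also: 0% = wells with normal resorufin and full inhibition = wells lacking resorufin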
# IDH1 WT – wild-type IDH1 (human) inhibition counterscreen. shares compounds with IDH1 R132H inh. WT IDH1 enzyme, NADPH diaphorase/resazurin fluorescence. Potency, µM (doses to about 115 µM), for the others: at the highest dose activity change, negative = inhibition, actives largely listed as inhibitors. 750 compounds, 9% hits. AID 623995;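 also: potency is read from the fitted curve at half-maximal effect; 0% = full WT IDH1 enzyme control and full inhibition = no enzyme wells; nearly all actives have a fitted effect of over 55% in size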
# IDH1 R132H conf – confirmation of human mutant IDH1 inhibitors; shares compounds with IDH1 R132H inh; IDH1 R132H enzyme, NADPH diaphorase/resazurin fluorescence; Potency, µM (doses to about 76.6 µM), for the others: at the highest dose activity change, negative = inhibition, hits mostly inhibitors; 750 compounds, 83% hits; also: potency is read from the fitted curve at half-maximal effect; nearly all actives have a fitted effect of over 50% in size
# * = called active by the depositor; ? = inconclusive; . = no result shown; [ ] = remark or other dose. An excerpt weighted towards active compounds, which were near 2.2% of everything screened. Unless noted, calls follow the shape of the dose curve; as a rule, active = well fitted curve in the direction sought with a large enough effect; inconclusive = small, poorly fitted or top-dose-only effect, or another doubt; inactive = no such curve, though single readings can be large; an effect the other way counts as inactive or inconclusive.
SMILES,IDH1 R132H inh,rTrxR1 inhibitor,TrxR1 substrate,IL-2 act,BRCA1 expr act,Giardia kill,IDH1 autofl,IDH1 WT,IDH1 R132H conf
Cn1c2ccccc2c(=O)c2c(=O)n(C3CCCCCC3)c(C3CCCCC3)nc21,9.3µM*,-6%,-17%,-1,-28%,2,4,14µM*,2.8µM*
COc1cc2cnc(-c3ccccc3)c(-c3ccc(C#N)cc3)c2cc1OC,32µM*,10%[57.1 µM],13%,-2,-48%,-22,0,?,8.9µM*
C=C1CC2C(CCC3(C)C2CCC3(O)C(C)=O)C2(C)CCC(=O)C=C12 (configuration not stated),22µM*,-4%[57.1 µM],11%[57.1 µM],-1,-75%,9,2,35µM*,11µM*
COc1ccc(N(C(=O)c2ccco2)C(C(=O)NC2CCCC2)c2cccs2)cc1 (configuration not stated),?,10%[57.1 µM],4%[57.1 µM],-1,-6%,1,-1,-7%,?
Cc1oc2c(C)c3oc(=O)c(CCC(=O)O)c(C)c3cc2c1-c1ccccc1,23µM*,1%,1%,0,-7%,2,0,50µM*,13µM*
CCOc1cc2[nH]c(=O)n(CCCCC(=O)N3CCN(c4ccc(OC)cc4)CC3)c(=O)c2cc1OCC,-3%,12%[57.1 µM],4%[57.1 µM],.,.,.,.,.,.
Cn1cc(S(=O)(=O)c2ccccc2)c(=O)c2cc(F)c(N3CCCCCC3)cc21,40µM*,67%,18%,.,.,.,3,3%,14µM*
C=CCn1c(SCc2nc3sc(C(=O)O)c(C)c3c(=O)[nH]2)nnc1-c1ccc(C(C)(C)C)cc1,?,7%,-2%,-2,-10%,13,-5,2%,22µM*
Cc1ccc(-c2nc(N3CCN(c4ccccc4Cl)CC3)c3ccccc3n2)cc1,0%,59%,39%,.,.,.,.,.,.
COc1cccc(CNS(=O)(=O)c2ccc3c(c2)C(C(C)C)C(=O)N3)c1 (configuration not stated),4%,-5%,-8%,.,.,.,.,.,.
N#CC(C#N)=C1C(=O)N(CCN2CCOCC2)c2ccccc21,?,-60%,-4%[57.1 µM],-1,-19%,-2,4,17%,45µM*
Cc1ccc(C(=O)N2CCc3ccccc32)o1,?,-16%,-11%,-1,?,31,0,0%,3%
CCN1CCN(c2cc(C)c3cc(NC(=O)/C=C/c4ccc(OCCC(C)C)cc4)ccc3n2)CC1,-12%,7%[2.29 µM],-3%[2.29 µM],.,.,.,.,.,.
COc1cccc(-c2nc3ccccc3c(=O)o2)c1,-1%,0%,0%,-1,40%,2,.,.,.
O=C(CCl)N1CCN(S(=O)(=O)c2ccc3ccccc3c2)CC1,52µM*,8.9µM*,10%,0,-14%,-16,4,-9%,20µM*
Cc1cccc(CNC(=O)C2CCN(S(=O)(=O)c3ccc4c(c3)CCCN4C(=O)C3CCC3)CC2)c1,2%,8%[57.1 µM],1%[57.1 µM],.,.,.,.,.,.
Cc1c(OC(C(=O)O)c2ccccc2)ccc2c(-c3ccccc3)cc(=O)oc12 (configuration not stated),?,4%,4%,0,-13%,-9,6,-7%,13µM*
Cc1cc(C)cc(N(C(=O)CCC(=O)Nc2cc(C)on2)C(C(=O)NC2CCCC2)c2ccco2)c1 (configuration not stated),?,6%[57.1 µM],-1%[57.1 µM],0,-23%,19,3,13%,25µM*
COc1ccc(Cn2c(C3CCCCC3)nc3c(c(=O)c4ccccc4n3C)c2=O)cc1,?,29%,3%,-1,-4%,-22,.,.,.
CCOC(=O)c1ccc(N2C(=O)c3n[nH]c(-c4ccco4)c3C2c2cccc(OC)c2)cc1 (configuration not stated),?,13%,-4%,.,-77%,.,-1,0%,?
COc1cc2cnc(-c3ccsc3)c(-c3ccc(F)cc3)c2cc1OC,?,11%[57.1 µM],-6%,0,0%,-16,1,8%,25µM*
Cc1ccc(N2C(=O)CCSC23C(=O)N(Cc2ccccc2)c2ccccc23)cc1F (configuration not stated),22µM*,22%,-3%,.,.,.,-7,-18%,25µM*
Cc1ccc(Cn2c(C(=O)O)c(CNCc3ccc(OC(C)C)cc3)c3ccc(C)cc32)cc1,0%,22%,-1%,.,-75%,.,.,.,.
CCCCOc1cccc(C2c3c(-c4cc(C)ccc4O)n[nH]c3C(=O)N2CCOC)c1 (configuration not stated),32µM*,17%,-5%,.,.,.,-11,0%,22µM*
CC1C/C(=C\c2cccnc2)C(=O)/C(=C/c2cccnc2)C1 (configuration not stated),?,50µM*,-5%,-7,-83%,?,1,6%,45µM*
SMILES,IDH1 R132H inh,rTrxR1 inhibitor,TrxR1 substrate,IL-2 act,BRCA1 expr act,Giardia kill,IDH1 autofl,IDH1 WT,IDH1 R132H conf
CCc1nc(SCC(=O)N2CC(=O)Nc3ccccc32)c2c(C)c(C)sc2n1,?,10%,1%,-1,-83%,32,7,2%,32µM*
O=C1c2[nH]nc(-c3ccccc3O)c2C(c2ccc(Cl)cc2)N1Cc1ccco1 (configuration not stated),40µM*,12%,4%,.,.,.,-1,1%,28µM*
O=C(/C=C/c1cccs1)Nc1scc(-c2ccccc2)c1C(=O)O,?,24%[57.1 µM],10%[57.1 µM],-4,?,?,-25,35µM*,35µM*
COc1ccc(-c2nnc3n2N(C(C)=O)C(c2ccc(Cl)c(Cl)c2)=C(C(C)=O)S3)cc1,-6%,11%[57.1 µM],-2%[57.1 µM],.,.,.,.,.,.
CCOC(=O)C1=C(C)OC2(O)c3ccccc3C(=O)C12O (configuration not stated),?,24%,3%,0,-12%,4,3,24%,?
O=P(CCCCCCCCCP(=O)(c1ccccc1)c1ccccc1)(c1ccccc1)c1ccccc1,33µM*,5%[57.1 µM],-5%,-2,-106%,-10,-9,1%,22µM*
